HGIII-sPLA2 inh: human group III sPLA2 inhibitors, primary screen, biochemical, QFRET, BODIPY PC-A2 liposome substrate. QFRET BODIPY PC-A2 liposome hydrolysis, fluorescence. inhibition, % at 12.2 µM. 370,000 compounds, 0.56% hits. AID 743126, 2013;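 active = inhibition above mean plus 3 SD of compounds lying within the high and low control bounds, cut at about 19% in these data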
PLC-gamma1 inh: PLC-gamma1 enzyme inhibitors, primary screen, biochemical, fluorescence, purified enzyme. fluorogenic substrate. inhibition, % at 12.2 µM. 370,000 compounds, 0.84% hits. AID 720700, 2013; in the data active = inhibition above about 9.5%
PLC-beta3 inh: human PLC-beta3 inhibitors, primary screen, biochemical, fluorescence | AID 720704, 2013 | 1-phosphatidylinositol 4,5-bisphosphate phosphodiesterase beta-3 (Homo sapiens), Q01970 | 370,000 compounds, 0.18% hits | Purified PLC-beta3, fluorogenic substrate | inhibition, % at 12.2 µM
Target sequence (Q01970 whole entry, looked up): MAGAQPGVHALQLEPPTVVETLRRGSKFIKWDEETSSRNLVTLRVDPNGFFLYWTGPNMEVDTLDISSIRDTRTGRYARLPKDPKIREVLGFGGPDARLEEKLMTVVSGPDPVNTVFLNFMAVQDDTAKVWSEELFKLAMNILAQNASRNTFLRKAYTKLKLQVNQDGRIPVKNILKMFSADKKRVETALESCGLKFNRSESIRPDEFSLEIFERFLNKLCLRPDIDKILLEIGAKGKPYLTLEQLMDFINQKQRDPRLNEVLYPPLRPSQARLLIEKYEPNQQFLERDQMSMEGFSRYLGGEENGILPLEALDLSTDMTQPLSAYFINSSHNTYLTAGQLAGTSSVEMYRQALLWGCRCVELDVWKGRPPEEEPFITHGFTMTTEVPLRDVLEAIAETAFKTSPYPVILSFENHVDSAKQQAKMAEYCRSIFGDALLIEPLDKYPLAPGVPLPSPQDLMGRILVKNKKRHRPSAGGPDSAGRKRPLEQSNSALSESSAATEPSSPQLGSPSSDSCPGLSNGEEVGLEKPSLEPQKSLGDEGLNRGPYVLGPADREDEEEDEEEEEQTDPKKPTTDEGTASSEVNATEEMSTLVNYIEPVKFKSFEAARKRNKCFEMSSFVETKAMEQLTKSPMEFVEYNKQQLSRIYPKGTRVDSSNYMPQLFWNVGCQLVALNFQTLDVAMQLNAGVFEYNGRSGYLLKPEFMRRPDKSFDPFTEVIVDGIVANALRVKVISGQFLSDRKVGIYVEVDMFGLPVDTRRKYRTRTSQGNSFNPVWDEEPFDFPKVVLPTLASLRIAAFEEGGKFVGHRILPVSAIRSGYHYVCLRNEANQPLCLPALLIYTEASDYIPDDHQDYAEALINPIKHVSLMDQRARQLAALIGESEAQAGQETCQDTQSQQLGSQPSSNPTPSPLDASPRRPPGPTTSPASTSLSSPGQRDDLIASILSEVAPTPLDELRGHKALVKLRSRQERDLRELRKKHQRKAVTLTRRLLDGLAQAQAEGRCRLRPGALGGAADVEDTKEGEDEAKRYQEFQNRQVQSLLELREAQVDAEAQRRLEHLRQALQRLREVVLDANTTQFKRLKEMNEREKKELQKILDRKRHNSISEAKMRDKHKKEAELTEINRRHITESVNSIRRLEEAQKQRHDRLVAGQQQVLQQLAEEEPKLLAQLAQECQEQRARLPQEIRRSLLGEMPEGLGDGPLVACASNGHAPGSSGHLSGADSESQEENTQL
HIF activator: HIF pathway transcriptional activators, primary screen, cell-based, U2OS HRE-luciferase, luminescence | U2OS HRE-luciferase reporter; normalized: DMSO 0%, desferrioxamine 100% | activation, % at 7.5 µM (by protocol) | 300,000 compounds, 0.32% hits;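 active = mean activation of at least 10% of the iron chelator positive control signal, with at least half of replicates also reaching 10%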
AHR activator: AHR activators, primary screen, cell-based, luminescence, luciferase reporter, human; Aryl hydrocarbon receptor (Homo sapiens), P35869; AHR-responsive luciferase reporter cells; activation, % at 5 µM; 320,000 compounds, 2.5% hits; AID 2796, 2010; in the data active = activation above about 47%
CR mimetic SO: reduction of superoxide in aged yeast, primary screen, HTS; 330,000 compounds, 0.18% hits; superoxide response (% of plate mean), % at 10 µM; S. cerevisiae aged cells, superoxide DHE fluorescence; hits give low values;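 active = superoxide response under a set limit, about three screen SD below normal, cut at about 65% in these data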;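 note: yeast aged for seven days with compound at 30 °C before DHE staining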
PLCgamma1 ctr: PLC-gamma1 enzyme inhibitors, counter-screen for PLC-beta3 inhibitor project, biochemical, fluorescence; shares compounds with PLC-gamma1 inh; purified PLC-gamma1, fluorogenic substrate; inhibition, % at 12.3 µM; 3,300 compounds, 3.1% hits; in the data active = inhibition above about 9.5%
PLCbeta3 conf: PLC-beta3 inhibitor confirmation, biochemical, fluorescence, purified enzyme | 3,300 compounds, 1% hits | fluorogenic substrate fluorescence | inhibition, % at 12.3 µM | shares compounds with PLC-gamma1 inh
Hits are given with their value. Most compounds without a hit are left out; they make up all but 3.9% or so of the library. Cut-off read from the data, not from the text of the source, unless noted: active = inhibition above about 11%; inactive = the rest.

O=[N+]([O-])c1cc([N+](=O)[O-])c(Oc2ccc(Cl)c3cccnc23)cc1NN1CCCCC1 was read as HGIII-sPLA2 inh inactive, PLC-gamma1 inh inactive, PLC-beta3 inh inactive, HIF activator inactive, AHR activator inactive and CR mimetic SO inactive.
For O=C(NC(=S)Nc1ccccc1N1CCCCC1)c1ccc(F)cc1Cl the results were HGIII-sPLA2 inh inactive, PLC-gamma1 inh inactive, PLC-beta3 inh inactive, HIF activator inactive, AHR activator inactive and CR mimetic SO inactive.
`CCOc1ncccc1C(=O)OCC(=O)c1c(N)n(C)c(=O)n(C)c1=O` gave HGIII-sPLA2 inh inactive, PLC-gamma1 inh inactive, PLC-beta3 inh 11, HIF activator inactive, AHR activator inactive, CR mimetic SO inactive, PLCgamma1 ctr inactive and PLCbeta3 conf inactive.
Screening O=c1[nH]c(=S)[nH]c2c1C(c1ccc(Cl)cc1)OC(CCc1ccccc1)C2 (stereo not given) returned HGIII-sPLA2 inh inactive, PLC-gamma1 inh inactive and PLC-beta3 inh inactive.
`O=C1C=C(c2ccc3ncccc3c2)C[C@@H](c2ccc(Cl)cc2)C1` gave HGIII-sPLA2 inh inactive, PLC-gamma1 inh 11, PLC-beta3 inh inactive, AHR activator inactive, CR mimetic SO inactive, PLCgamma1 ctr inactive and PLCbeta3 conf inactive.
`CCOC(=O)c1c(NC(=O)C2CCCN(S(=O)(=O)c3ccc(C)cc3)C2)sc2c1CCCC2` (stereo not given) gave HGIII-sPLA2 inh inactive, PLC-gamma1 inh 15, PLC-beta3 inh inactive, HIF activator inactive, AHR activator inactive, CR mimetic SO inactive, PLCgamma1 ctr inactive and PLCbeta3 conf inactive.
Screening CCOc1ccc(OCC)c(NC(=O)C2CCN(S(=O)(=O)c3cccnc3)CC2)c1 returned HGIII-sPLA2 inh inactive, PLC-gamma1 inh inactive, PLC-beta3 inh inactive, AHR activator inactive and CR mimetic SO inactive.
Screening COc1ccc(/C=N/N2CCN(C)CC2)cc1O returned HGIII-sPLA2 inh inactive, PLC-gamma1 inh 11, PLC-beta3 inh inactive, HIF activator inactive, AHR activator inactive, CR mimetic SO inactive, PLCgamma1 ctr inactive and PLCbeta3 conf inactive.
`Cc1ccc(Nc2nc(Nc3ccc(C)cc3)nc(SC3=NCCS3)n2)cc1` gave HGIII-sPLA2 inh inactive, PLC-gamma1 inh 15.5, PLC-beta3 inh inactive, HIF activator inactive, AHR activator 59.6, CR mimetic SO inactive, PLCgamma1 ctr inactive and PLCbeta3 conf inactive.
For O=[N+]([O-])c1ccc(-c2cn3c(n2)CCC3)cc1 the results were HGIII-sPLA2 inh inactive, PLC-gamma1 inh inactive, PLC-beta3 inh inactive, HIF activator inactive, AHR activator inactive and CR mimetic SO inactive.
`CCCCNC(=O)C1(C)CCCCN1C(=O)c1cc2ccccc2s1` (stereo not given) gave HGIII-sPLA2 inh inactive, PLC-gamma1 inh inactive, PLC-beta3 inh 13, PLCgamma1 ctr inactive and PLCbeta3 conf inactive.
For CCOc1ccc(NC(=O)C2CCCN2S(=O)(=O)c2ccc(OCC)cc2)cc1 (stereo not given) the results were HGIII-sPLA2 inh inactive, PLC-gamma1 inh 12, PLC-beta3 inh inactive, HIF activator inactive, AHR activator inactive, CR mimetic SO inactive, PLCgamma1 ctr inactive and PLCbeta3 conf inactive.
Screening Cc1ccc(-c2csc(NC(=S)NC(=O)c3ccco3)n2)cc1 returned HGIII-sPLA2 inh inactive, PLC-gamma1 inh inactive, PLC-beta3 inh inactive, HIF activator inactive, AHR activator inactive and CR mimetic SO inactive.
Screening O=C(NCCc1ccccc1)C1CCN(S(=O)(=O)c2cccs2)CC1 returned HGIII-sPLA2 inh inactive, PLC-gamma1 inh 9.8, PLC-beta3 inh inactive, HIF activator inactive, AHR activator inactive, CR mimetic SO inactive, PLCgamma1 ctr inactive and PLCbeta3 conf inactive.
O=C(NC1CCCC1)C(c1cccnc1)N(C(=O)c1csnn1)c1ccc(F)cc1 (stereo not given) was read as HGIII-sPLA2 inh inactive, PLC-gamma1 inh 9.7, PLC-beta3 inh inactive, HIF activator inactive, AHR activator inactive, CR mimetic SO inactive, PLCgamma1 ctr inactive and PLCbeta3 conf inactive.
Screening Clc1cccc(-c2nc3c4ccccc4ccn3c2CC2CCCCC2)c1 returned HGIII-sPLA2 inh inactive, PLC-gamma1 inh inactive and PLC-beta3 inh inactive.
O=C(CN1C(=O)c2cccc3cccc1c23)NCc1cccnc1 was read as HIF activator inactive, AHR activator inactive and CR mimetic SO inactive.
O=C(CSc1nnc(COc2ccccc2)n1-c1ccc(Cl)cc1)Nc1ccc2c(c1)OCCO2 was read as HGIII-sPLA2 inh inactive, PLC-gamma1 inh inactive and PLC-beta3 inh inactive.
For COc1cccc(C(=O)N/N=c2/oc3ccccc3cc2C(N)=O)c1 the results were HGIII-sPLA2 inh inactive, PLC-gamma1 inh inactive, PLC-beta3 inh inactive, HIF activator inactive, AHR activator inactive and CR mimetic SO inactive.
For O=C(CCC(=O)OCc1ccc([N+](=O)[O-])cc1)Nc1ccc(F)cc1 the results were HGIII-sPLA2 inh inactive, PLC-gamma1 inh 10, PLC-beta3 inh inactive, HIF activator inactive, AHR activator inactive, CR mimetic SO inactive, PLCgamma1 ctr inactive and PLCbeta3 conf inactive.
`COc1cc(C(c2c(C)[nH][nH]c2=O)c2c(C)[nH][nH]c2=O)cc([N+](=O)[O-])c1O` gave HGIII-sPLA2 inh inactive, PLC-gamma1 inh 15, PLC-beta3 inh inactive, HIF activator inactive, AHR activator inactive, CR mimetic SO inactive, PLCgamma1 ctr inactive and PLCbeta3 conf inactive.
For O=C(NC1CCCC1)C(c1ccccc1)N(C(=O)c1ccco1)C1CCCC1 (stereo not given) the results were HGIII-sPLA2 inh inactive, PLC-gamma1 inh 9.9, PLC-beta3 inh inactive, HIF activator inactive, AHR activator inactive, CR mimetic SO inactive, PLCgamma1 ctr inactive and PLCbeta3 conf inactive.
O=C(NCc1cccs1)C1C2C=CC3(CN(Cc4ccccc4)C(=O)C13)O2 (stereo not given) was read as HGIII-sPLA2 inh inactive, PLC-gamma1 inh inactive and PLC-beta3 inh inactive.
For CCC1Oc2ccccc2N(CC(=O)N2CCCC2)C1=O (stereo not given) the results were HGIII-sPLA2 inh inactive, PLC-gamma1 inh 9.7, PLC-beta3 inh inactive, PLCgamma1 ctr inactive and PLCbeta3 conf inactive.

From PubChem BioAssay
